{"source": "PubChem BioAssay (EPA / NIEHS)", "note": "Calls of active or inactive are those of the source. How the source made its calls: active means hit-call score of the fitted dose curve at least 0.9, where 1 is the maximum; inactive means score below 0.9.", "data": [{"molecular_target": "Estrogen receptor (Homo sapiens) (UniProt P03372)", "sequence (P03372 whole entry, looked up)": "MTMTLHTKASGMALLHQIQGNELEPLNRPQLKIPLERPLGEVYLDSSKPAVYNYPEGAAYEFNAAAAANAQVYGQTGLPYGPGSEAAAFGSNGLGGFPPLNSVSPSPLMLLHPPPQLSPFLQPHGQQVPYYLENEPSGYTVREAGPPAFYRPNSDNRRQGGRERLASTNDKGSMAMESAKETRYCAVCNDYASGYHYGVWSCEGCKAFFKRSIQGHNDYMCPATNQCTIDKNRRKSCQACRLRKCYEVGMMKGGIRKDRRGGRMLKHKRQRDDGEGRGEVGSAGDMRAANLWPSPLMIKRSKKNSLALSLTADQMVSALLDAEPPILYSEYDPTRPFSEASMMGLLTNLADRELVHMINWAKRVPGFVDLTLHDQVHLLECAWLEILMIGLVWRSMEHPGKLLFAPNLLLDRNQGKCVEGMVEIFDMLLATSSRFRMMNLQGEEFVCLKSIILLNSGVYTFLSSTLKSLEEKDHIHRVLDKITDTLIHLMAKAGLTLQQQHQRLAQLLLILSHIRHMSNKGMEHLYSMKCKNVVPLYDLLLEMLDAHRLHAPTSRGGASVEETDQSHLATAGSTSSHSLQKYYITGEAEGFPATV", "test": "OT_ERa_GFPERaERE_0480: Odyssey Thera (OT) 8-hour HeLa Transcription Induction Assay for Estrogen Receptor (AID 2283381)", "method": "OT_ERa_GFPERaERE_0480 is a cell-based, single-readout assay that uses HeLa, a human cervix cell line, with measurements taken at 8 hours after chemical dosing in a 384-well plate.OT_ERa_GFPERaERE_0480 is one of one assay component(s) measured or calculated from the OT_ERa_GFPERaERE_0480 assay. It is designed to make measurements of fluorescent protein induction, a form of inducible reporter, as detected with optical microscopy: fluorescence microscopy signals by Microscopy technology.Data from the assay component OT_ERa_GFPERaERE_0480 was analyzed into 1 assay endpoint. This assay endpoint, OT_ERa_EREGFP_0480, was analyzed in the positive analysis fitting direction relative to DMSO as the negative control and baseline of activity. Using a type of inducible reporter, measures of receptor for gain-of-signal activity can be used to understand the reporter gene at the pathway-level as they relate to the gene ESR1. Furthermore, this assay endpoint can be referred to as a primary readout, because the performed assay has only produced 1 assay endpoint. To generalize the intended target to other relatable targets, this assay endpoint is annotated to the nuclear receptor intended target family, where the subfamily is steroidal.\nAll assay endpoints are quantified using high content image analysis algorithms.", "values": [{"smiles": "CCCCC(CC)COCCO", "note": "(stereo not given)", "outcome": "inactive"}, {"smiles": "O=C(O)C1=NN(c2ccc(S(=O)(=O)O)cc2)C(=O)C1", "outcome": "inactive"}, {"smiles": "CCCCCCCCCCCCN1CCOCC1", "outcome": "inactive"}, {"smiles": "CC1=CCC(C(C)(C)O)CC1", "note": "(stereo not given)", "outcome": "inactive"}, {"smiles": "CC(=O)CC(=O)N(C)C", "outcome": "inactive"}, {"smiles": "CCCCCCCCOS(=O)(=O)O", "outcome": "inactive"}, {"smiles": "CCCCN(CCCC)CCCCCCN(CCCC)CCCC", "outcome": "inactive"}, {"smiles": "CCCCCCC(C)O", "note": "(stereo not given)", "outcome": "inactive"}, {"smiles": "CCCCCCCCCO", "outcome": "inactive"}, {"smiles": "CCCc1ccc(N)cc1", "outcome": "inactive"}, {"smiles": "COc1ccc2[nH]cc(CCNC(C)=O)c2c1", "outcome": "inactive"}, {"smiles": "O=Cc1ccccc1O", "outcome": "inactive"}, {"smiles": "COc1cc(OC)c2ccc(=O)oc2c1", "outcome": "inactive"}, {"smiles": "CCCCCCCCCOS(=O)(=O)O", "outcome": "inactive"}, {"smiles": "COC(=O)C(C)Oc1ccc(Oc2ncc(C(F)(F)F)cc2Cl)cc1", "note": "(stereo not given)", "outcome": "inactive"}, {"smiles": "CCCCCCCC(=O)N(C)C", "outcome": "inactive"}, {"smiles": "CCC(C)(CCCC(C)C)OC(C)=O", "note": "(stereo not given)", "outcome": "inactive"}, {"smiles": "CC(CCO)CC(C)(C)C", "note": "(stereo not given)", "outcome": "inactive"}, {"smiles": "CCOCC(C)O", "note": "(stereo not given)", "outcome": "inactive"}, {"smiles": "CC(=O)N(C)C", "outcome": "inactive"}, {"smiles": "Cc1cccc(C)c1", "outcome": "inactive"}, {"smiles": "CCCCC/C=C\\C=C\\C(=O)OCC", "AC50": "95.6 µM (active)"}, {"smiles": "OC[C@@H](O)[C@H](O)[C@@H](O)[C@@H](O)CO", "outcome": "inactive"}, {"smiles": "C1CCCNCC1", "outcome": "inactive"}, {"smiles": "NCCN1CCNCC1", "outcome": "inactive"}, {"smiles": "COC(=O)c1ccc(C(=O)OC)cc1", "outcome": "inactive"}, {"smiles": "O=C(O)CS", "outcome": "inactive"}, {"smiles": "O=C(OCc1ccccc1)c1ccccc1O", "outcome": "inactive"}, {"smiles": "CCC(C)C1CCCCC1=O", "note": "(stereo not given)", "outcome": "inactive"}, {"smiles": "CC(=O)c1ccc(O)cc1", "outcome": "inactive"}, {"smiles": "CC(=O)Oc1c(C)c(C)c2c(c1C)CC[C@@](C)(CCC[C@H](C)CCC[C@H](C)CCCC(C)C)O2", "outcome": "inactive"}, {"smiles": "CCCO[Si](OCCC)(OCCC)OCCC", "outcome": "inactive"}, {"smiles": "CCNC(=S)NCC", "outcome": "inactive"}, {"smiles": "COc1ccccc1O", "outcome": "inactive"}, {"smiles": "CC(C)CCCC(C)(C)O", "outcome": "inactive"}, {"smiles": "CC(O)CN", "note": "(stereo not given)", "outcome": "inactive"}, {"smiles": "CCCCCC(=O)O[C@]1(C(C)=O)CC[C@H]2[C@@H]3CCC4=CC(=O)CC[C@]4(C)[C@H]3CC[C@@]21C", "outcome": "inactive"}, {"smiles": "CNC(=C[N+](=O)[O-])NCCSCc1ccc(CN(C)C)o1", "outcome": "inactive"}, {"smiles": "CC(O)CNCC(C)O", "note": "(stereo not given)", "AC50": "29.8 µM (active)"}, {"smiles": "CCCCCC1C(=O)CCC1CC(=O)OC", "note": "(stereo not given)", "outcome": "inactive"}]}]}
